The text below walks through data of PubChem BioAssay (EPA / NIEHS).

A short description of assay [1]: ATG_E_Box_CIS: Attagene CIS-FACTORIAL HepG2 Assay for human Enhancer Box (E-box) (AID 2282936). The following applies: HepG2 E-box cis-reporter transcription, actives raise or lower the signal. An outline of the steps: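 DMSO served as negative control and baseline for bidirectional fitting. Human hepatoma HepG2 cells, transiently transfected with cis-reporter constructs, were dosed 24 h; reporter mRNA read by RT-PCR and capillary electrophoresis.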

The nature of assay [2]: ATG_M_61_CIS: Attagene CIS-FACTORIAL HepG2 Assay for M61 Transcription Factor (Internal Marker) (AID 2282937). Particulars: HepG2 Attagene CIS-FACTORIAL M61 internal marker reporter; actives raise or lower the signal. The procedure, abridged: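 HepG2 cells transiently transfected with multiplexed cis-promoter reporter units reporting endogenous transcription factor activity, measured 24 h after dosing. Reporter mRNA quantified by RT-PCR and capillary electrophoresis; bidirectional fit against DMSO baseline.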

Assay [3] is described as follows: ATG_EGR_CIS: Attagene CIS-FACTORIAL HepG2 Assay for human Early Growth Response 1 (EGR1) (AID 2282938). Particulars: HepG2 Attagene CIS-FACTORIAL EGR reporter mRNA; actives raise or lower the signal. An outline of the steps: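 HepG2 cells transiently transfected with cis-element-driven multiplexed reporter units, dosed for 24 h. EGR1-element reporter mRNA quantified by RT-PCR, 6-FAM labelling, HpaI digestion and capillary electrophoresis; bidirectional fit versus DMSO.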

Assay [4] is described as follows: ATG_M_19_CIS: Attagene CIS-FACTORIAL HepG2 Assay for M19 Transcription Factor (Internal Marker) (AID 2282939). Particulars: HepG2 Attagene CIS-FACTORIAL M19 internal marker reporter; actives raise or lower the signal. An outline of the steps:
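Chemical-treated HepG2 (24 h) with MRTU constructs; reporter transcripts detected by fluorescent RT-PCR fragment analysis on capillary electrophoresis. Internal background marker, DMSO as baseline.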

A short description of assay [5]: ATG_ERE_CIS: Attagene CIS-FACTORIAL HepG2 Assay for Estrogen Response Element (ERE) (AID 2282940). Particulars: HepG2 ERE cis-reporter, Attagene RNA transcript; actives raise or lower the signal. The procedure, abridged: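 Human liver cells (HepG2) bearing transiently transfected, promoter-regulated reporter units were exposed 24 h. Reporter mRNA induction was detected by capillary electrophoresis of labelled RT-PCR products and fitted bidirectionally to DMSO.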

The nature of assay [6]: ATG_Ets_CIS: Attagene CIS-FACTORIAL HepG2 Assay for human Erythroblast Transformation Specific (ETS) (AID 2282941). Particulars: HepG2 ETS cis-reporter transcription, actives raise or lower the signal. The procedure, abridged: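 Human HepG2 hepatoma cells were transiently transfected with promoter-driven reporter constructs and treated for 24 hours. Reporter transcripts were quantified by RT-PCR with fluorescent primer extension; bidirectional curve fitting used DMSO as reference.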

The target of assay [7] is Hepatocyte nuclear factor 3-beta (Homo sapiens) (UniProt Q9Y261). Nature of the assay: ATG_FoxA2_CIS: Attagene CIS-FACTORIAL HepG2 Assay for human Forkhead box A2 (FOXA2) (AID 2282942). Particulars: HepG2 cis-reporter transcription factor activity, 24 h; actives raise or lower the signal. The procedure, abridged:
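HepG2 transiently transfected with a multiplexed cis-promoter reporter library read endogenous FOXA2 activity. After 24 h compound exposure, reporter mRNA was quantified by RT-PCR, HpaI digestion and capillary electrophoresis. Bidirectional fit against DMSO.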

The target in assay [8] is Bile acid receptor (Homo sapiens) (UniProt Q96RI1). Nature of the assay: ATG_IR1_CIS: Attagene CIS-FACTORIAL HepG2 Assay for human Nuclear Receptor Subfamily 1 Group H Member 4 (NR1H4), IR1 submotif (AID 2282946). Particulars: IR1 reporter transcription, actives raise or lower the signal. The procedure, abridged:
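Cells (human HepG2) carry transiently transfected cis-promoter reporter transcription units. Compounds are incubated 24 h, total RNA is reverse-transcribed and amplified, and labelled fragments are resolved by capillary electrophoresis. Curves use DMSO as baseline.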

Assay [9] is described as follows: ATG_ISRE_CIS: Attagene CIS-FACTORIAL HepG2 Assay for human Interferon Regulatory Factor 1 (IRF1) binding to an Interferon-Stimulated Response Element (ISRE) (AID 2282948). The following applies: HepG2 ISRE cis-reporter (Attagene), mRNA transcription readout; actives raise or lower the signal. The procedure, abridged: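 Cell-based cis-reporter assay; HepG2; 24 h exposure; reporter mRNA by RT-PCR plus capillary electrophoresis fluorescence; activity in either direction scored relative to DMSO.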

Assay [10] is described as follows: ATG_M_32_CIS: Attagene CIS-FACTORIAL HepG2 Assay for M32 Transcription Factor (Internal Marker) (AID 2282949).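 Note: background control marker of the multiplexed CIS panel rather than a real target.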 The following applies: HepG2 Attagene cis-factorial M32 reporter, mRNA; actives raise or lower the signal. An outline of the steps:
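Following 24 h chemical exposure of HepG2 cells transiently expressing cis-promoter reporter constructs, reporter transcript levels were determined by RT-PCR with fluorescent labelling and capillary electrophoresis, then fitted bidirectionally against DMSO.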

Assay [11] in a line: ATG_M_06_CIS: Attagene CIS-FACTORIAL HepG2 Assay for M06 Transcription Factor (Internal Marker) (AID 2282950). Particulars: HepG2 Attagene CIS-FACTORIAL M06 internal marker reporter; actives raise or lower the signal. The procedure, abridged:
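Cells (HepG2, transiently carrying cis-driven reporter units) receive chemical for 24 h before RNA isolation. Reporter cDNA is PCR-amplified, FAM-labelled by primer extension, HpaI-digested and sized on a capillary analyser.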

In assay [12] the target is Hypoxia-inducible factor 1-alpha (Homo sapiens) (UniProt Q16665). Nature of the assay: ATG_HIF1a_CIS: Attagene CIS-FACTORIAL HepG2 Assay for human Hypoxia Inducible Factor 1 (HIF1A) (AID 2282951). Particulars: HepG2 Attagene cis-factorial HIF1a reporter transcription; actives raise or lower the signal. An outline of the steps:
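HepG2 cells transiently transfected with multiple cis-regulated reporter transcription units measure endogenous transcription factor activity. After 24 h exposure, reporter mRNA is quantified by RT-PCR with 6-FAM labelling, HpaI digestion and capillary electrophoresis. Bidirectional fitting against DMSO.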

The target of assay [13] is Hepatocyte nuclear factor 6 (Homo sapiens) (UniProt Q9UBC0). Briefly: ATG_HNF6_CIS: Attagene CIS-FACTORIAL HepG2 Assay for human Hepatocyte Nuclear Factor 6 (HNF6) (AID 2282952). Particulars: HepG2 Attagene cis-factorial HNF6 reporter transcription; actives raise or lower the signal. An outline of the steps: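 HepG2 cells transiently transfected with cis-element-driven multiplexed reporter units measuring endogenous transcription factor activity. After 24 h exposure, reporter mRNA quantified by RT-PCR, FAM-labelled fragments and capillary electrophoresis; bidirectional fitting versus DMSO.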
Hepatocyte nuclear factor 6 (Homo sapiens), sequence (Q9UBC0 whole entry, looked up, the tested form may be a part): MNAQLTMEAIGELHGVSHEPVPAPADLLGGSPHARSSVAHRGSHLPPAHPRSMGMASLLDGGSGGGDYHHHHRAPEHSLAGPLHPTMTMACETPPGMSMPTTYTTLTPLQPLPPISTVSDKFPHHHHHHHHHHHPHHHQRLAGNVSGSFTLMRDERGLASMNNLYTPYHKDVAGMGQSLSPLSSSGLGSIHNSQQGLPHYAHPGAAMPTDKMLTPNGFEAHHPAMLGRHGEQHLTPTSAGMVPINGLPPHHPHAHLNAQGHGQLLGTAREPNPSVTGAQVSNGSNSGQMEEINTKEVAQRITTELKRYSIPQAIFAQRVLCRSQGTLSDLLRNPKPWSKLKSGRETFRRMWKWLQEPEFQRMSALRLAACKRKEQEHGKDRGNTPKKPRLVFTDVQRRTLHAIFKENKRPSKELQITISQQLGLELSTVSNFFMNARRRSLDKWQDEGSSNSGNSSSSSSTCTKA

Assay [14] can be described thus: ATG_MRE_CIS: Attagene CIS-FACTORIAL HepG2 Assay for human Metal Responsive Element (MRE) (AID 2282954). Particulars: HepG2 MRE cis-reporter transcription, Attagene multiplex; actives raise or lower the signal. An outline of the steps:
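After a 24 h chemical exposure, transiently transfected HepG2 cells yield RNA whose reporter sequences are amplified, FAM-labelled and sized by capillary electrophoresis. Curves are fitted bidirectionally relative to DMSO.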

The nature of assay [15]: ATG_GATA_CIS: Attagene CIS-FACTORIAL HepG2 Assay for human GATA Binding Protein (AID 2282944). Particulars: HepG2 GATA cis-element reporter, Attagene multiplex mRNA; actives raise or lower the signal. The procedure, abridged: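 Transfected cis-reporter HepG2 cells were treated with chemicals for 24 hours. Total RNA was then converted to cDNA, amplified with reporter-specific primers and analysed by fluorescent capillary electrophoresis, using DMSO-treated wells as baseline.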

The nature of assay [16]: ATG_GRE_CIS: Attagene CIS-FACTORIAL HepG2 Assay for human Glucocorticoid Response Elements (GRE) (AID 2282947). The following applies: HepG2 GRE cis-reporter, Attagene multiplex mRNA; actives raise or lower the signal. The procedure, abridged: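 Assay uses human hepatoma HepG2 cells transfected with cis-promoter reporter units, exposed 24 h. mRNA from reporters detected by RT-PCR plus capillary electrophoresis; DMSO serves as negative control and baseline.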

In assay [17] the target is Heat shock factor protein 1 (Homo sapiens) (UniProt Q00613). Nature of the assay: ATG_HSE_CIS: Attagene CIS-FACTORIAL HepG2 Assay for human Heat Shock Transcription Factor 1 (HSE) (AID 2282953). Particulars: HepG2 HSE cis-reporter, Attagene RNA transcription; actives raise or lower the signal. The procedure, abridged:
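Liver-derived HepG2 cells carry transiently introduced multiple reporter units governed by cis promoters. Reporter RNA measured 24 h post-dose through reverse transcription, PCR amplification, fluorescent labelling and capillary electrophoresis, normalised to DMSO.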

A short description of assay [18]: ATG_PBREM_CIS: Attagene CIS-FACTORIAL HepG2 Assay for human Phenobarbital-responsive Enhancer Module (PBREM) (AID 2282955). Particulars: HepG2 PBREM cis-reporter, Attagene multiplexed transcription; actives raise or lower the signal. An outline of the steps:
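HepG2 cells transiently transfected with multiple cis-regulated reporter units measure endogenous transcription factor activity; 24 h compound exposure. Reporter mRNA quantified by RT-PCR, fluorescent labelling, HpaI digestion and capillary electrophoresis; bidirectional fit versus DMSO.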

The nature of assay [19]: ATG_FoxO_CIS: Attagene CIS-FACTORIAL HepG2 Assay for human Forkhead box O (FoxO) (AID 2282943). The following applies: HepG2 Attagene cis-reporter, FoxO element, mRNA; actives raise or lower the signal. The procedure, abridged:
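Endogenous transcription factor activity read from multiplexed cis-promoter reporter transcripts in transiently transfected HepG2, 24 h after dosing. Reporter RNA measured via RT-PCR plus capillary electrophoresis of FAM-labeled products; gain or loss relative to DMSO.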

A short description of assay [20]: ATG_GLI_CIS: Attagene CIS-FACTORIAL HepG2 Assay for human Zinc Finger Protein GLI1 (AID 2282945). The following applies: HepG2, Attagene cis-factorial reporter mRNA, GLI element; actives raise or lower the signal. The procedure, abridged:
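Bidirectional curve fits relative to DMSO, using reporter mRNA levels from RT-PCR plus capillary electrophoresis. Cells were HepG2 transiently carrying cis-regulated reporter constructs, harvested 24 h after dosing.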

The source made the active and inactive calls. Rule for the calls: active = hit-call score of the fitted dose curve at least 0.9, where 1 is the maximum; inactive = score below 0.9.

Hypoxia-inducible factor 1-alpha (Homo sapiens), sequence (Q16665 whole entry, looked up): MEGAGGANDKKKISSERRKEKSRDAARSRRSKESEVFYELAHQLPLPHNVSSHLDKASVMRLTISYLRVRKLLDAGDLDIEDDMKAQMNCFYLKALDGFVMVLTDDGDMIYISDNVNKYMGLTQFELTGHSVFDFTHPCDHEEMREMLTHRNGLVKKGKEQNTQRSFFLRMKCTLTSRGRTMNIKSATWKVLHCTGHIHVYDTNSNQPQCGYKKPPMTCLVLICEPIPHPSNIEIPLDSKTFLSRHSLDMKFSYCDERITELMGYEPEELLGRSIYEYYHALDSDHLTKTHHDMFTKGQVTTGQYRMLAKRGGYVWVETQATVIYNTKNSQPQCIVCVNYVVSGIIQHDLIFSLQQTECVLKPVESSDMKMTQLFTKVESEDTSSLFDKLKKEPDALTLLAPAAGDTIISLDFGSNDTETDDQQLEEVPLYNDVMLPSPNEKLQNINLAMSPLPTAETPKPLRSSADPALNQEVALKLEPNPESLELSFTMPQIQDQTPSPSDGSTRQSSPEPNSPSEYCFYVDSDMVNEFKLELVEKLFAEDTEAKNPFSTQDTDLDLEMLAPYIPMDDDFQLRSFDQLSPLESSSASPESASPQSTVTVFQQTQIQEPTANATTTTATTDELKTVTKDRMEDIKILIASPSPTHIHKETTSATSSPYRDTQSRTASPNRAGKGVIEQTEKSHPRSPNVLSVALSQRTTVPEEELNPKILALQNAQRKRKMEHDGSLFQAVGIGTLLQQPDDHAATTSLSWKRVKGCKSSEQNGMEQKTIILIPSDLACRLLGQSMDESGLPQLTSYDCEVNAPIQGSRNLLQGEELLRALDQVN
Hepatocyte nuclear factor 3-beta (Homo sapiens), sequence (Q9Y261 whole entry, looked up): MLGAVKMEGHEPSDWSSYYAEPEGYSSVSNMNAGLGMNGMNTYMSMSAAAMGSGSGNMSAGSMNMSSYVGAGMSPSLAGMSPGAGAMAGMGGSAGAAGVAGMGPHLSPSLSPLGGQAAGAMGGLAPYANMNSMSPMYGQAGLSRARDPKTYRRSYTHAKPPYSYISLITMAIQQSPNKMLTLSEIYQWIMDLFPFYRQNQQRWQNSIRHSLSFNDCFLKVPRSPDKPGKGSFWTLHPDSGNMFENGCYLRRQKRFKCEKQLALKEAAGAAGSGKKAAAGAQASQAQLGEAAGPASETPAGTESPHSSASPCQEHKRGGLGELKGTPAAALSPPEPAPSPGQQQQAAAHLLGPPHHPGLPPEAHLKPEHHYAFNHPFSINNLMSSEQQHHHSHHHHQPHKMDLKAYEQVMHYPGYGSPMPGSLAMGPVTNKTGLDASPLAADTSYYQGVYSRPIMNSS
Bile acid receptor (Homo sapiens), sequence (Q96RI1 whole entry, looked up, the tested form may be a part): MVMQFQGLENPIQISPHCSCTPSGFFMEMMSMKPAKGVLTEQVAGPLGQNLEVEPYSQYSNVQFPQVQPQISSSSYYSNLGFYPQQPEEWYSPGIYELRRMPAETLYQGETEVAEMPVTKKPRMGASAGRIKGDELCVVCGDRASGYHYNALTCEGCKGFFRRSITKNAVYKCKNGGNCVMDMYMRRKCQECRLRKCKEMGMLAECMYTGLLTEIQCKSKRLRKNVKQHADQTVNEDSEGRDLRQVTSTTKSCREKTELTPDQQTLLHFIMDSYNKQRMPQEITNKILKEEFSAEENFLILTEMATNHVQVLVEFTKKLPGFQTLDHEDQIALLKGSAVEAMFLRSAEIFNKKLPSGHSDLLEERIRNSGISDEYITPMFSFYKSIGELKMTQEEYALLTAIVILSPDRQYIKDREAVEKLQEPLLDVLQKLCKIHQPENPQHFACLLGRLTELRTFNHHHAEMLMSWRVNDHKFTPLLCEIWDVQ
Heat shock factor protein 1 (Homo sapiens), sequence (Q00613 whole entry, looked up): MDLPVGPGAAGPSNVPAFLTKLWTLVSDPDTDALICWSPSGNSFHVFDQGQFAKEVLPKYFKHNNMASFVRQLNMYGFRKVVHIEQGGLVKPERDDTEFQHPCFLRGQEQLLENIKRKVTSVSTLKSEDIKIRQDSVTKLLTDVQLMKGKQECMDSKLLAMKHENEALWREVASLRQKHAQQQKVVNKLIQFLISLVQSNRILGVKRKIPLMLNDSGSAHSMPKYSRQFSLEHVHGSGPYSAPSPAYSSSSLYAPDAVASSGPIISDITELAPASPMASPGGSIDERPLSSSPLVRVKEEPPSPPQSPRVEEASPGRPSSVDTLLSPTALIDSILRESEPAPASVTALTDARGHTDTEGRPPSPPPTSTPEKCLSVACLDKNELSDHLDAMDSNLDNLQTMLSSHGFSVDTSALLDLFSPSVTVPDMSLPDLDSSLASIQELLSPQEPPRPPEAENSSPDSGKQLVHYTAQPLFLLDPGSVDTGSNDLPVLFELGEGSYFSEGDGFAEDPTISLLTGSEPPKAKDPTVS

For `CC(=O)OCC(C)OC(C)=O` (configuration not stated), the outcome in [1], in assay [2], in [3], in assay [4], in assay [5] and in assay [6] was inactive. In addition, the result in assay [7], in assay [8], in [9], in assay [10], in assay [11] and in assay [12] was inactive. Besides, the result in [13] and in assay [14] was inactive.
`COc1ccc(NC(C)=O)cc1N`: the result in assay [1], in assay [2], in assay [3], in assay [4], in [5] and in [6] was inactive. In addition, the compound was called inactive in assay [7], in assay [15], in [16], in assay [9], in [10] and in assay [11]. Further, the compound was classed as inactive in assay [12], in assay [13], in assay [17], in assay [14] and in assay [18].
As for `CCCC(=O)OCc1ccccc1`, the outcome in assay [1], in [2], in [3], in assay [4], in [5] and in assay [6] was inactive. The outcome in assay [19], in [15], in assay [20], in [8], in assay [9] and in assay [10] was inactive. Also, the compound was called inactive in [11], in assay [12], in assay [13], in assay [17] and in [14].
Take `CC1(C)S[C@@H]2[C@H](NC(=O)COc3ccccc3)C(=O)N2[C@H]1C(=O)O`: the outcome in [1], in assay [2], in assay [3], in assay [4], in assay [5] and in assay [6] was inactive. The compound was classed as inactive in [7], in [15], in [16], in assay [9], in [10] and in [11]. The result in assay [13], in assay [14] and in assay [18] was inactive.
Take `CC(=O)NS(=O)(=O)c1ccc(N)cc1`: the outcome in assay [1], in assay [2], in assay [3], in [4], in assay [5] and in assay [6] was inactive. In addition, the compound was classed as inactive in [19], in [15], in assay [20], in assay [16], in assay [9] and in assay [10]. The compound was called inactive in [11], in assay [13], in [17], in [14] and in assay [18].
Regarding `O=C(O)Cc1c(Cl)ccc(Cl)c1Cl`, the outcome in [1], in assay [2], in assay [3], in assay [4], in assay [5] and in [6] was inactive. Besides, the compound was called inactive in assay [19], in assay [15], in assay [20], in assay [8], in assay [9] and in [11]. Further, the compound was called inactive in assay [12], in assay [13], in assay [17], in assay [14] and in assay [18].
In the case of `CC1=Nc2ccc3ccccc3c2C1(C)C`, the outcome in assay [1], in assay [2], in [3], in assay [4], in [5] and in assay [6] was inactive. For the same compound, the compound was classed as inactive in assay [19], in [15], in assay [20], in [8], in assay [9] and in [10]. Besides, the compound was classed as inactive in assay [12] and in [13]. In assay [14], the AC50 was 100 µM (active).
